Shown are actives, neighbours in structure and some others; about 3.7% of the full set was active somewhere.
Tau fluor counter: counter-screen for tau fibril formation inhibitors; tau K18 P301L Alexa594 fluorescence, heparin fibrillization; 280,000 tested, 0.93% active; Potency, µM (series often up to 57.7 µM), without a hit: at the top dose activity change, negative = decrease; further: on the % scale 0 is the no-effect control and ±100 the full control effect; nearly all actives have a fitted effect of over 55% in size
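Human K18 P301L tau (15 uM unlabeled plus 0.24 uM Alexa 594-labeled, final) in 100 mM sodium acetate pH 7 was mixed with compound and 20 uM heparin and incubated 6 hr at 37 C.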
Tau fibril FP: tau fibrillization inhibition (FP) | P10636 | K18 P301L tau heparin fibrillization, Alexa594 FP, 6 h | Potency, µM (top dose mostly 57.7 µM), for inactives: top-dose activity, negative = inhibition, hits mostly inhibitors | 280,000 tested, 0.39% active | AID 1468; further: on the % scale 0 is the no-effect control and ±100 the full control effect; nearly all actives have a fitted effect of over 55% in size
Target sequence (P10636 561-689 P618L limits assumed): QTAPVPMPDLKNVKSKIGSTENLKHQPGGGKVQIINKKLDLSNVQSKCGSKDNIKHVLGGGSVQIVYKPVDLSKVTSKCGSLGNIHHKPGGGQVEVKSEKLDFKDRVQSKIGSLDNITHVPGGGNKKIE
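Heparin (20 uM) drove fibril formation of recombinant tau K18 P301L, 15 uM unlabeled with 0.24 uM Alexa 594 label, for 6 hr at 37 C in 100 mM sodium acetate pH 7. Fluorescence polarization (555/632 nm) read 1 hr after 30 uM ThT.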
Tau fibril ThT: tau fibrillization inhibition (ThT binding). P10636. recombinant tau K18 P301L (four-repeat tau fragment), heparin-induced fibrillization, ThT fluorescence. Potency, µM (top dose mostly 57.4 µM), for inactives: top-dose activity, negative = inhibition, usual class: inhibitors. 270,000 tested, 2.1% active. AID 1460; further: on the % scale 0 is the no-effect control and ±100 the full control effect; nearly all actives have a fitted effect of over 55% in size
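Tau K18 P301L fragment (15 uM unlabeled plus 0.24 uM Alexa 594-labeled) in 100 mM sodium acetate pH 7 with compound, fibrillization induced by 20 uM heparin for 6 hr at 37 C. Thioflavin T (30 uM) added, fluorescence read after 1 hr (ex 450, em 510 nm).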
HTT cytoprotect: protects HTT-Q103 PC12 cells, measured by ATP; PC12 HTT-Q103 induced, cytoprotection, ATP luminescence, 40 h; Potency, µM (highest dose often 56.4 µM), for inactives: cytoprotection (ATP increase), hits mostly activators; 230,000 tested, 0.14% active; AID 1471; further: % of control where 0% means no effect; nearly all actives have a fitted effect of over 45% in size
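Compounds were screened for protection of PC12 cells against cell death after tebufenozide induction (100 nM final) of mutant Huntingtin exon 1 (Q103) fused to GFP.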
HttQ103 aggreg: mutant huntingtin aggregation inhibition. PC12 HttQ103-GFP aggregates, Acumen cytometry, 40 h. Potency, µM (top dose mostly 46.1 µM), for inactives: top-dose activity change, negative = inhibition, hits mostly inhibitors. 220,000 tested, 1.1% active. AID 1688; further: on the % scale 0 is the no-effect control and ±100 the full control effect; nearly all actives have a fitted effect of over 60% in size
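Quantitative HTS on tebufenozide-induced (100 nM) PC12 cells stably expressing polyQ103 Huntingtin exon 1–GFP. Reduction of bright GFP aggregates, detected by laser scanning cytometry after lysis, identified actives across the titration.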
An asterisk follows results filed as active; ? = inconclusive; . = no result shown; ! = not confirmed by another sample; [ ] = dose if it differs, or a comment. The call rests on the fitted dose curve; in most records, active means well fitted curve in the direction sought with a large enough effect; inconclusive means small, poorly fitted or top-dose-only effect, or another doubt; inactive means no such curve, though single readings can be large; an effect the other way counts as inactive or inconclusive. Potency means the concentration at half of the fitted maximal effect.

SMILES | Tau fluor counter | Tau fibril FP | Tau fibril ThT | HTT cytoprotect | HttQ103 aggreg
O=C(Cn1c2c(sc1=O)C1c3ccccc3OCC1CS2)Nc1ccc(Cl)c(Cl)c1 (stereo not given) | ? | -11.8% | -14.3% | 3.8%[10 µM] | 2.82µM*
CCOc1ccc(C(=O)NCCn2cc(SCC(=O)Nc3ccccc3)c3ccccc32)cc1 | ? | -12.8% | ? | . | .
O=[N+]([O-])c1cc(/C=N/NC(=S)Nc2ccccc2Cl)ccc1Cl | ? | ? | ? | . | 13.6%
NS(=O)(=O)c1ccc(NC(=O)Nc2ccccc2F)cc1 | . | . | . | 8.7%[10 µM] | .
FC(F)Sc1ccc(NC(=S)NC(c2ccccc2)c2ccccc2)cc1 | ? | ? | 13.3% | -131.8% | 12.6µM*
COc1ccccc1NC(=O)c1sc2nc3c(cc2c1N)CCCCCC3 | ? | -9.2% | ? | . | .
CC1CCC(C(=O)O)([C@H](Br)C(=O)O)CC1 (stereo not given in full) | . | . | . | -1.7%[10 µM] | .
O=C(Nc1ccccc1F)Nc1cc(S(=O)(=O)N2CCOCC2)ccc1N1CCCC1 | -22.7% | 2.9% | -6.0% | -8.8% | 12.0%
[O-][n+]1onc2c1CCc1c-2nn(-c2ccccc2Cl)[n+]1[O-] | -9.3% | -7.6% | -8.1% | -62.4% | 11.2µM*
CCN(CC)c1ccc(/C=N/NC(=O)Cc2nnc(NC(=O)Nc3ccccc3)s2)cc1 | 7.08µM*[quencher] | 6.6% | ? | 10.7%[10 µM] | -30.7%
O=C(O)c1ccccc1N/N=C\c1ccnc2ccccc12 | -23.9% | 10.7% | 5.01µM* | -89.2% | -11.1%
O=S(=O)(c1cccc(C(F)(F)F)c1)N1c2ccccc2-n2cccc2[C@H]1c1cccnc1 | . | . | . | 11.3%[10 µM] | .
CCc1ccc2occ(CC(=O)NCc3ccccc3)c2c1 | -17.4% | 1.7% | -7.7% | . | .
O=c1oc2cc(O)ccc2s1 | -25.7% | ? | ? | ? | .
CCOC(=O)OCC1C=C[C@H](c2cc(-c3ccccc3)ccc2O)C(c2ccc(C(C)=O)cc2)O1 (stereo not given in full) | ? | 3.5%[11.6 µM] | 1.9%[11.5 µM] | ? | .
Cc1ccc(NC(=O)Nc2nnc(SCC(=O)N(C(C)C)C(C)C)s2)cc1 | ? | ? | -7.6% | . | .
Cc1nn(Cc2ccc(Cl)cc2Cl)c(C)c1NC(=O)NC12CC3CC(CC(C3)C1)C2 | -13.9% | 1.4% | -15.9% | -29.6% | 25.1µM*
CC(=O)c1ccc(N=Nc2ccc(N)cc2)cc1 | ? | -5.2% | 0.562µM* | -78.8%[10 µM] | -16.7%[9.22 µM]
CC#C[C@@]1(O)CC[C@@H]2[C@@H]3CCC4=CC(=O)CCC4=C3[C@@H](c3ccc(N(C)C)cc3)C[C@]21C | . | . | . | -20.3%[1.9 µM] | .
Cn1c(=O)c2cc(S(=O)(=O)N3CCC(c4ccccc4)CC3)ccc2n(C)c1=O | -7.0% | -1.0% | -12.8% | 8.6% | -13.6%
Cc1ccc2[nH]cc(C(c3ccccc3)c3ccc(Cl)s3)c2c1 (stereo not given) | 7.94µM*[quencher] | ? | ? | . | .
Cc1ccc(OCCSCc2nnc(NC(=O)Nc3cccc(Cl)c3)s2)cc1 | ? | 15.8µM* | 10.1% | . | 8.91µM*
C=CC1=C2C=C(C3CC3)N(CCN3CCOCC3)C=C2C(=O)C(C)(OC(=O)c2ccco2)C1=O (stereo not given) | -1.3%[11.6 µM] | -0.8%[11.6 µM] | -5.3%[11.5 µM] | -11.4%[10 µM] | .
COCC(=O)O[C@]1(CCN(C)CCCc2nc3ccccc3[nH]2)CCc2cc(F)ccc2[C@@H]1C(C)C | ? | ? | ? | -99.3% | 7.94µM*!
CCN1CC2=C(OC(N)=C(C#N)C2c2cccs2)/C(=C/c2cccs2)C1 (stereo not given) | -25.1% | -6.1% | 15.8µM* | -20.9%[10 µM] | 9.8%
SMILES | Tau fluor counter | Tau fibril FP | Tau fibril ThT | HTT cytoprotect | HttQ103 aggreg
CCc1cc2c3c(c1)C(C)CC(C)(C)N3C(=O)/C2=C1\SC(=O)NC1=O (stereo not given) | ? | 2.7% | 14.1µM* | 19.2%[10 µM] | 2.6%[9.22 µM]
CC(C)C[C@@H](/C=C/S(C)(=O)=O)NC(=O)[C@H](CC(C)C)NC(=O)[C@H](CC(C)C)NC(=O)OCc1ccccc1 | -8.9% | -2.7% | -15.9% | -54.2% | .
COc1cccc(NC(=O)Nc2ccc3nc(N4CCN(C)CC4)cc(C)c3c2)c1 | 14.1µM*[quencher] | ? | ? | . | .
Cc1cc(N2CCN(C)CC2)nc2ccc(NC(=O)c3ccc4c(c3)OCO4)cc12 | ? | 13.6% | ? | -36.2% | -9.3%
CC1=C(C(=O)OCc2ccc3c(c2)OCO3)C(c2ccc(F)cc2)NC(=O)N1 (stereo not given) | -17.2% | 0.3% | 1.0% | -38.4% | 1.41µM*
CN(C)S(=O)(=O)c1ccc(-c2csc(N/N=C/c3ccc(O)cc3)n2)cc1 | 10µM*[quencher] | -5.7% | 14.1µM* | -52.9%[10 µM] | -16.9%[9.22 µM]
COC(=O)c1ccc([C@@H]2Nc3c(OC)ccc(C)c3[C@@H]3C=CC[C@@H]32)cc1 | ? | ? | 12.6µM* | . | .
